Compounds without any hit were thinned out: in the full panel of roughly 83,000, 20% have a hit.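 How to read the values: 0–100, growth inhibition (40 = 60% inhibited); 0, no net growth; -100 to 0, cell death (-40 = 40% of starting cells died; -100 = all dead).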 Calls of active or inactive are those of the source. The calls were made as follows: active = growth percent below 10; inactive = the rest.

The assay has as its system MDA-MB-468 breast. Briefly: NCI-60 one-dose screen, 48 h (100 = growth as untreated, 0 = no growth, -100 = all killed). To be noted: 10 µM unless noted.
As to `ClC(Cl)c1nc(-c2ccco2)n2nc(-c3ccccc3)cc2n1`, the growth was -54.2% (active).

`C=CC(=O)NC(=O)Nc1ccccc1Cl`: the growth is 30.4% (inactive).

For the molecule `Cc1cccc(NC(=O)c2sc3nc4c(cc3c2N)CCCC4)c1`, the growth is 24.7% (inactive).

As for `Nc1n[nH]c2cccc(C#Cc3cccc(NC(=O)c4cc(N5CCOCC5)cc(C(F)(F)F)c4)c3)c12`, the growth was 85.6% (inactive).

In the case of `O=C(/C=C/c1ccco1)c1ccccc1O`, the growth is 60.7% (inactive).

On to `COC(=O)/C(=C\c1c(-c2ccccc2)[nH]c2ccccc12)S(C)(=O)=O`, for which the growth is 36.3% (inactive).

Regarding `c1ccc(Cn2cc(-c3nc4ccccc4s3)c3cccnc32)cc1`, the growth is 99.4% (inactive).

Turning to `Cc1nn(-c2ccccc2)c(N2CCCCC2)c1/C=N/NC(=O)Cn1c(=O)sc2ccccc21`, the growth was 85.5% (inactive).

Turning to `Cc1cc2nc(CC(=O)c3cccc([N+](=O)[O-])c3)c(=O)[nH]c2cc1C`, the growth is 85.1% (inactive).

As to `CCNCCCn1c2c(c3ccc([N+](=O)[O-])cc3c1=O)C(=O)c1cc(OC)cnc1-2`, the growth is -34.3% (active).

For the molecule `Cc1ccc(C(C)C)c(OCC(=O)O)c1`, the growth is 98.9% (inactive).

Turning to `N/C(=N\c1nc2c(Cl)cc(Cl)cc2s1)C(Cl)(Cl)Cl`, the growth is -48.6% (active).

Take `Cc1ccc(/C=C2\CN(C(=O)OC(C)(C)C)C/C(=C\c3ccc(C)cc3)C2=O)cc1`: the growth was 56.2% (inactive).

For `C=C(C)[C@@H]1CC[C@]2(C(N)=O)CC[C@]3(C)[C@H](CC[C@@H]4[C@@]5(C)C/C(=C/c6cccnc6)C(=O)C(C)(C)[C@@H]5CC[C@]43C)[C@@H]12`, the growth is 14.5% [100 µM] (inactive).

In the case of `Cc1cc(NS(=O)(=O)c2ccc(NC(=O)COc3ccc(-c4cc5ccccc5[nH]4)cc3)cc2)no1`, the growth was -0.467% (active).

For the molecule `CCCCCn1sc(=O)n(Cc2ccc(CNC(=O)OCc3ccc4c(Cl)cc(Cl)c(O)c4n3)cc2)c1=O`, the growth was 59.8% (inactive).

In the case of `CCNc1nc2ccc(Nc3ccnc4cc(Cl)ccc34)cc2[nH]1`, the growth is 21.8% (inactive).

In the case of `CCN(CC)c1ccc2cc(C(=O)NCCOCCOCCOCCn3cc(CCC(=O)Nc4ccc(C(=O)c5ccc(NC(=O)OC(C)(C)C)cc5)cc4)nn3)c(=O)oc2c1`, the growth was 51.3% (inactive).

As to `Oc1c(CN2CCCC2)cc(CSCc2ccccc2)c2cccnc12`, the growth is -33.1% (active).

As for `CCN(CC)CCNC(=O)c1ccc(-c2nc3ccc4[nH]ncc4c3c3c2CCCC3)cc1`, the growth is 17.4% (inactive).

For the molecule `N#C/C(=C\c1ccc(-c2ccc(Cl)cc2)o1)C(=O)Nc1ncc(Cc2ccc(Cl)cc2)s1`, the growth is 77.9% (inactive).

`CC/C(=C(/c1ccc(Cl)cc1)c1ccc(OCCN(C)C)cc1)c1ccc(Cl)cc1`: the growth is 50.7% (inactive).

`C/C(Cc1ccc(Cl)cc1)=C(\c1ccc(OCCN2CCCCCC2)cc1)c1ccc(OC(=O)C2CCCCC2)cc1`: the growth is 52.2% (inactive).

Take `C/C(=N\NC(=S)Nc1ccc(Br)cc1)c1cc2ccccc2oc1=O`: the growth is -23.5% (active).

Turning to `Fc1ccc(Nc2nc3nonc3nc2Nc2ccc(F)cc2)cc1`, the growth is -4.42% (active).

On to `SCc1ccc(CS)cc1`, for which the growth was 111% (inactive).

With `CN1CCCNc2c(c(=O)c2=O)NCCCN(C)CCCNc2c(c(=O)c2=O)NCCCN(C)CCCNc2c(c(=O)c2=O)NCCCN(C)CCCNc2c(c(=O)c2=O)NCCCN(C)CCCNc2c(c(=O)c2=O)NCCCN(C)CCCNc2c(c(=O)c2=O)NCCCN(C)CCCNc2c(c(=O)c2=O)NCCC1`, the growth is 32.9% (inactive).

In the case of `O=C1CC23OC4ON=C(Br)C4C2C(O)c2ccccc2N13` (stereo not given), the growth is 106% (inactive).

Turning to `CC(=O)O[C@]1(C)CC[C@H]2[C@H](CNCCc3ccc(Cl)cc3)C(=O)O[C@@H]2C2=C(C)C(=O)C[C@H]21`, the growth was 47.3% (inactive).

Regarding `COc1ccccc1C(=O)O/N=C(\N)Cc1cccc2ccccc12`, the growth is 61.6% (inactive).

As for `Cc1cc(N2CCCCCC2)nc(N2CCN(CC(=O)Nc3ccc4c(ccn4Cc4ccccc4)c3)CC2)n1`, the growth was 17.4% (inactive).

Consider `COc1cc2c(cc1-c1c(C)noc1C)ncc1nc(C3CCOCC3)n([C@H](C)COC(F)F)c12`, for which the growth is 40% (inactive).

As for `CCn1cc(-c2ccnc(NCCNS(=O)(=O)c3cccc4ccccc34)c2)c(-c2cccc(O)c2)n1`, the growth is 90.3% (inactive).

Regarding `O=C(Cn1c(-c2ccccc2)nc2cc(Cl)c(Cl)cc21)N=Nc1c(O)[nH]c2ccc(Cl)cc12`, the growth was 61.7% (inactive).

Regarding `CC(C)(O)c1cn(CCCCN2C(=O)C(=O)c3ccccc32)nn1`, the growth was 95% (inactive).

For the origin of these results see PubChem BioAssay (NCI).
